The text below walks through data of the supplement of paper PMC13380429.

The assay has as its system Vero E6 infected with SARS-CoV-2. As to the kind of experiment: inhibition of SARS-CoV-2 cytopathic effect; higher = more antiviral protection, active = above 15. As to conditions: 100 nM; 48 h. Background: Cytopathic effects are the visible damage that an infection or toxin causes in cultured cells.
For the compound `COc1ccc2c(C(=S)N(C)CC(=O)O)cccc2c1C(F)(F)F` [tolrestat], the “inhibition of SARS-CoV-2 cytopathic effect” value (shortened to “inhibition”) is -3.79% (inactive).

`NC(=O)c1cccc2cn(-c3ccc([C@@H]4CCCNC4)cc3)nc12` [niraparib]: the “inhibition” value is -1.61% (inactive).

On to `N#CN=C(NCCCCCCOc1ccc(Cl)cc1)Nc1ccncc1`, for which the “inhibition” value is -4.25% (inactive).

For `Oc1ccc(Cl)c2cccnc12` [cloxyquin], the “inhibition” value was 2.68% (inactive).

For the compound `CS(=O)(=O)N(Cc1ccco1)C[C@@H](O)Cn1c2ccccc2c2ccccc21`, the “inhibition” value was -0.72% (inactive).

As to `CN=c1nc(-c2ccccc2)n(-c2ccccc2)s1`, the “inhibition” value was -0.38% (inactive).

Take `CCc1cc(-c2[nH]nc(C)c2-c2ccc3c(c2)OCCO3)c(O)cc1O`: the “inhibition” value was -0.23% (inactive).

In the case of `CC(=O)Oc1c(C)cc(OCC(O)CNC(C)C)c(C)c1C` (centres undefined) [metipranolol], the “inhibition” value is 0.06% (inactive).

On to `O=C1c2ccccc2-n2c1nc1ccccc1c2=O` [tryptanthrin], for which the “inhibition” value is 0.33% (inactive).

For `Cn1cnnc1Sc1c([N+](=O)[O-])ncn1C`, the “inhibition” value is 2.13% (inactive).

With `O=C(NCc1ccc(F)cc1)N1CCN2C(=O)OC(c3ccccc3)(c3ccccc3)[C@@H]2C1` (racemic), the “inhibition” value was 3.05% (inactive).

Turning to `CCc1cncnc1N1CCN(Cc2nc3cc(C(F)(F)F)ccc3[nH]2)CC1`, the “inhibition” value is 1.45% (inactive).

With `COc1ccc(CCN)cc1OC` [homoveratrylamine], the “inhibition” value was 12.7% (inactive).

For `COc1nccnc1NS(=O)(=O)c1ccc(N)cc1` [sulfametopyrazine], the “inhibition” value is -1.36% (inactive).

On to `CN(C)C(=O)C(=O)c1cn(C)c2cc(Cl)c(C(=O)N3CCC(Cc4ccc(F)cc4)CC3)cc12`, for which the “inhibition” value is -2.84% (inactive).

For `CC#C[C@]1(O)CC[C@H]2[C@@H]3CCC4=CC(=O)CCC4=C3[C@@H](c3ccc(N(C)C)cc3)C[C@@]21C` [mifepristone], the “inhibition” value was 3.53% (inactive).

As for `CCCc1c(OCCCCc2nnn[nH]2)ccc(C(C)=O)c1O` [tomelukast], the “inhibition” value is -10% (inactive).

Turning to `C[C@H](O)[C@H](O)[C@H]1CNc2nc(N)[nH]c(=O)c2N1` [sapropterin], the “inhibition” value was 1% (inactive).

Turning to `Cc1cc(C)n(-c2cccc([C@H](CC(=O)O)CN3CC[C@@H](CCc4ccc5c(n4)NCCC5)C3)c2)n1` [integrin-antagonist-1], the “inhibition” value was 0.83% (inactive).

With `CCCNCCc1ccc(NS(=O)(=O)c2ccc(OC(F)(F)F)cc2)cc1`, the “inhibition” value is -0.23% (inactive).

In the case of `CCc1nc(-c2cccc(C)c2)c(-c2ccnc(NC(=O)c3ccccc3)c2)s1`, the “inhibition” value was -3.38% (inactive).

As to `CC(C)(C)CC(=O)Nc1c(F)cc(C(=O)/N=c2\sccn2COP(=O)(O)O)cc1F`, the “inhibition” value was -3.11% (inactive).

In the case of `CC[N+](CC)(CC(=O)Nc1c(C)cccc1C)Cc1ccccc1` [denatonium-benzoate], the “inhibition” value is -2.46% (inactive).

As to `CNCc1ccc(C)c(NC(=O)c2ccc(Nc3nc(-c4ccccc4)c4ccccc4n3)cc2)c1`, the “inhibition” value was -1.92% (inactive).

As to `CC(CCc1ccccc1)NCC(O)c1ccc(O)c(C(N)=O)c1` (centres undefined) [labetalol], the “inhibition” value was 0.47% (inactive).

For the compound `CC(C)c1cc(C(C)C)c(CC(=O)NS(=O)(=O)Oc2c(C(C)C)cccc2C(C)C)c(C(C)C)c1` [avasimibe], the “inhibition” value is -0.91% (inactive).

As to `CC(C)(C)NCC(O)c1cc(Cl)c(N)c(Cl)c1` (centres undefined) [clenbuterol], the “inhibition” value is 1.96% (inactive).

As for `O=C(O)c1ccc(N2C(=O)/C(=C/c3ccc(-c4ccc([N+](=O)[O-])cc4)o3)C=C2c2ccccc2)cc1`, the “inhibition” value is 1.72% (inactive).

Turning to `CCc1cnn2c(NCc3ccc[n+]([O-])c3)cc(N3CCCC[C@H]3CCO)nc12` [dinaciclib], the “inhibition” value was -3.71% (inactive).

In the case of `CC(C)[C@H]1C(=O)N[C@@H](CCCNC(=N)N)C(=O)NCC(=O)N[C@@H](CC(=O)O)C(=O)N[C@H](Cc2ccccc2)C(=O)N1C` [cilengitide], the “inhibition” value is -4.67% (inactive).

In the case of `N[C@@H](Cc1ccc(Cl)cc1)C(=O)O` (racemic) [fenclonine-(+/-)], the “inhibition” value was 0.7% (inactive).

As to `CC1=C(C(=O)O)N2C(=O)[C@@H](NC(=O)[C@H](N)c3ccccc3)[C@H]2SC1` [cephalexin], the “inhibition” value was 0.73% (inactive).

As for `CCOC(CN1CCN(CC(C)C(=O)c2ccccc2)CC1)c1ccccc1` (centres undefined) [eprazinone], the “inhibition” value was -2.2% (inactive).

For `O=C(c1ccc(F)cc1)N1CCC[C@H](c2nc(-c3ccc(F)cc3)no2)C1`, the “inhibition” value is -0.85% (inactive).

Take `O=C(NCCN1CCOCC1)c1ccc(Cl)cc1` [moclobemide]: the “inhibition” value was 0.11% (inactive).

`C[C@H](N[C@@H](CCc1ccccc1)C(=O)O)C(=O)N1CCC[C@H]1C(=O)O` [enalaprilat]: the “inhibition” value is -0.39% (inactive).

As for `CCN(CC)CCOc1ccccc1C(=O)CCc1ccccc1` [etafenone], the “inhibition” value was -0.61% (inactive).

Take `COc1ccc(Cl)c(Nc2nc3ccccc3nc2NS(=O)(=O)c2cccc(NC(=O)C(C)(C)N)c2)c1` [pilaralisib]: the “inhibition” value was 1.1% (inactive).

Consider `COc1ccc2c(c1)[C@]13CCCC[C@@H]1[C@H](C2)N(C)CC3` [dextromethorphan], for which the “inhibition” value is 0.6% (inactive).
